{"source": "PubChem BioAssay (NCATS)", "note": "“And” between values parts separate entries of the source, which are not always exact repeats. Equal values may be shown once. Results filed as inconclusive are left out. Where a call stands in place of a potency, no number is given. The source made the active and inactive calls. Calls follow the shape of the dose curve; as a rule, active = well fitted cell-killing curve with a large enough effect; inconclusive = small, poorly fitted or top-dose-only effect, or effect the other way; inactive = no such curve, though single readings can be large or run the other way. Potency is read from the fitted curve at half-maximal effect.", "data": [{"assay": "Cell Viability - LYMP2-004 (AID 966); also: nearly all actives have a fitted effect of over 65% in size", "details": "LYMP2-004 lymphoblastoid cell viability, qHTS; series mostly up to 92.2 µM", "description": "NIH Chemical Genomics Center [NCGC]\nNIH Molecular Libraries Screening Centers Network [MLSCN]\nNational Institutes of Environmental Health Sciences [NIEHS]\nNational Toxicology Program [NTP]\nWe have developed a 1536-well cell-based assay for quantitative high throughput screening (qHTS) against a number of cell lines to determine in vitro cytotoxicity of small molecules. This particular assay uses a human lymphoblastoid cell line (LYMP2-004) purchased from Coriell Institute for Medical Research.\nNCGC Assay Protocol Summary:\nThe CellTiter-Glo luminescent cell viability assay (Promega) is a homogeneous method to measure the number of viable cells in culture. The end point readout of this assay is based on quantitation of intracellular ATP, an indicator of metabolic activity, using the luciferase reaction. Luciferase catalyzes the oxidation of beetle Luciferin to oxyluciferin and light in the presence of ATP. The luminescent signal is proportional to amount of ATP present.\nUsing the CellTiter-Glo luminescent cell viability assay, the amount of cellular ATP was measured in the lymphoblastoid cell line with complete culture medium following compound treatment for 24 hours. The assay was performed in opaque white Kalypsys 1536-well plates. In the screen, tetraoctylammonium bromide was used as positive control. Library compounds were measured for their ability to cause acute toxicity in the cell line, as reflected by a decrease in intracellular ATP levels, in a concentration-dependent manner. […] AC50 values were determined from concentration-response data modeled with the standard Hill equation.\nqHTS protocol for CellTiter Glo lymphoblastoid cellular assay\n[Step] [Parameter] [Value] [Description]\n1. Reagent; 5 uL; 2500 lymphoblastoid cells/well\n2. Time; 5 hr; 37 C incubation\n4. Controls; 23 nL; Tetraoctylammonium bromide 6.4pM to 92 uM\n5. Time; 24 hr; 37 C incubation\n6. Reagent; 5 uL; CellTiter Glo reagent\n7. Time; 30 min; Room Temperature\n8. Detection; Luminescence; Viewlux plate reader\nKeywords: cell viability, cytotoxicity, lymphoblastoid cell line, luminescence, NTPHTS, NTPHTS_NCGC, NIEHS, DSSTox, MLSMR, MLSCN, NIH Roadmap, qHTS, NCGC", "values": [{"smiles": "Cc1ccccc1C", "Potency": "inactive"}, {"smiles": "Nc1ccc(S(=O)(=O)O)cc1", "Potency": "inactive"}, {"smiles": "O=C(O)c1ccc(O)cc1O", "Potency": "inactive"}, {"smiles": "C=CC(=O)OCCOCCOCCOCCOC(=O)C=C", "Potency": "7.94 µM (active) and 12.6 µM (active)"}, {"smiles": "O[C@@H]([C@H](O)[C@@H](O)CBr)[C@@H](O)CBr", "Potency": "inactive"}, {"smiles": "CCO[Si](CCCN)(OCC)OCC", "Potency": "inactive"}, {"smiles": "CC(C)=CCCC(C)CCO", "note": "(stereo not given)", "Potency": "inactive"}, {"smiles": "OCCNCCO", "Potency": "inactive"}, {"smiles": "O=NO", "Potency": "inactive"}, {"smiles": "COc1ccc2nc(N)sc2c1", "Potency": "inactive"}, {"smiles": "CCCN(CCC)C(=O)SCC", "Potency": "inactive"}, {"smiles": "CCCCCCCCCCCC(=O)O", "Potency": "inactive"}, {"smiles": "CC12CCC(CC1=O)C2(C)C", "note": "(stereo not given)", "Potency": "inactive"}, {"smiles": "c1ccc2c(c1)c1cccc3ccc4cccc2c4c31", "Potency": "inactive"}, {"smiles": "COC(=O)c1ccc(C=O)cc1", "Potency": "inactive"}, {"smiles": "O=C(/C=C/c1ccc(O)c(O)c1)O[C@@H](C(=O)O)[C@@H](OC(=O)/C=C/c1ccc(O)c(O)c1)C(=O)O", "Potency": "inactive"}, {"smiles": "CC1=CC(C)(C)Nc2ccccc21", "Potency": "inactive"}, {"smiles": "COc1ccc(/C=C/c2cc(OC)cc(=O)o2)cc1", "Potency": "inactive"}, {"smiles": "Clc1cc(Cl)c(Cl)c(Cl)c1Cl", "Potency": "inactive"}, {"smiles": "c1ccccc1", "Potency": "inactive"}, {"smiles": "CCC(O)OC(O)CC", "note": "(stereo not given)", "Potency": "inactive"}, {"smiles": "COc1c2ccoc2cc2oc(=O)ccc12", "Potency": "inactive"}, {"smiles": "CCCCOCCO", "Potency": "inactive"}, {"smiles": "Cc1ccc([N+](=O)[O-])c(C)c1", "Potency": "inactive"}, {"smiles": "COC(=O)c1ccc(C)cc1", "Potency": "inactive"}, {"smiles": "Cc1ccc(N)c([N+](=O)[O-])c1", "Potency": "inactive"}, {"smiles": "C=CCc1ccc(OC)c(OC)c1", "Potency": "inactive"}, {"smiles": "C1OCOCO1", "Potency": "inactive"}, {"smiles": "CCCCCCCCCCCCCCC1CO1", "note": "(stereo not given)", "Potency": "inactive"}, {"smiles": "CCCCCCCCO", "Potency": "inactive"}, {"smiles": "Cc1c(N=C=O)cccc1N=C=O", "Potency": "inactive"}, {"smiles": "CCC(C)c1ccccc1O", "note": "(stereo not given)", "Potency": "inactive"}, {"smiles": "c1ccc2c(c1)[nH]c1ccccc12", "Potency": "inactive"}, {"smiles": "C=C(C)C1CC=C(C)C(O)C1", "note": "(stereo not given)", "Potency": "inactive"}, {"smiles": "CCCCC(CC)CN", "note": "(stereo not given)", "Potency": "inactive"}, {"smiles": "CC(=O)OC/C=C(\\C)CCC=C(C)C", "Potency": "inactive"}, {"smiles": "CCCCCCCCCCCCCC(=O)O", "Potency": "inactive"}, {"smiles": "O=C1CCc2ccccc2O1", "Potency": "inactive"}, {"smiles": "O=C(O)c1ccccc1", "Potency": "inactive"}, {"smiles": "CN(C)CCCCCCN(C)C", "Potency": "inactive"}]}]}
